Data: PubChem BioAssay AID463190 (Sanford-Burnham Center for Chemical Genomics, 2010)
In all, about 330,000 compounds went through this assay and about 7,300 (2.2%) were called active. Shown is part of a subset that was picked to be rich in actives. Values without a mark were called inactive.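 The calls were made as follows: active = inhibition of at least 40%; inactive = the rest.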

Experiment: growth inhibition of tim10-1 ts yeast – luminescence, uHTS, primary screen (AID 463190);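 also: mutant grown at 25 °C; 0% = DMSO wells with yeast and 100% = wells holding no yeast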
Conditions: S. cerevisiae tim10-1 ts strain growth, BacTiter-Glo, 24 h; at 20 µM; hits give high values

Point of comparison: `Cc1ccc(C)c(-n2ccnc2SCC(N)=O)c1`, inhibition 1.23%. Against it:
- COc1cc(NC(=O)C2CCN(c3cnccn3)CC2)cc(OC)c1 — higher, 18.5%
- Nc1nc2n(n1)C(c1ccco1)CC(c1ccc(Cl)c(Cl)c1)N2 (stereo not drawn) — higher, 20.9%
- COc1ccc(C2CC(c3ccc(C)cc3)Nc3ncnn32)cc1 (stereo not drawn) — higher, 31.2%
- CCOC(=O)c1sc(=NC(=O)/C=C/c2cccs2)n(C)c1C — higher, 9.93%
- Cc1c2cnn(CC(=O)NCCCN3CC(C)CC(C)C3)c(=O)c2c(C)n1Cc1ccc(Cl)cc1 (stereo not drawn) — lower, -4.29%
- CCOC(=O)C1=C(c2ccccc2)NC(=O)NC1c1cc(OC)c(OC)cc1OC (stereo not drawn) — higher, 2.13%
- CC(C)(C)c1ccc(CN2C(=O)c3ccccc3S2(=O)=O)cc1 — higher, 15%
- CN(Cc1cccs1)C(=O)CN1C(=O)c2ccccc2S1(=O)=O — lower, -8.18%
- COC(=O)c1cc2c(ccn2C)n1C — lower, -6.2%
- COc1ccc(C(C)=O)cc1COc1ccc(Cl)c(C)c1 — higher, 3.35%
- COc1ccc(/C=C/C(=O)Nc2c(C)nn(C)c2C)cc1COc1ccc(Br)cc1 — higher, 29.4%
- O=C(Oc1cccc(C(=S)N2CCOCC2)c1)c1cccc(Cl)c1 — higher, 39.2%
- CC(=O)Nc1ccccc1OC(=O)N1CCOCC1 — lower, -3.71%
- Cc1ccc(NS(=O)(=O)c2ccc(C(=O)NCCCN3CCOCC3)cc2)cc1 — lower, -36%
- CC1(C)CC(=O)C=C(c2ccc(Cl)c(C(F)(F)F)c2)C1 — lower, 0.973%
- Cc1cccc(OC(C)C(=O)N2CCc3ccccc3C2)c1 (stereo not drawn) — lower, -6.4%
- O=C(/C=C(O)/C=C/c1ccc(O)cc1)/C=C/c1ccc(O)cc1 — higher, 4.38%
- O=C(/C=C/c1ccccc1)N/C(=C/c1ccccc1)C(=O)Nc1ccccc1O — higher, 32.3%
- CCCCC[C@H]1CN(C2CCCCC2)C(=O)[C@@H]1CC(=O)NCc1ccc(OC)cc1 — higher, 17.9%
- O=C(Nc1ccccc1F)c1ccc(S(=O)(=O)N2CCCCCC2)cc1 — higher, 18.9%
- COC(=O)c1ccc(CNC(=O)c2ccc(S(=O)(=O)N3CCCCCC3)cc2)cc1 — higher, 14.2%

With `Clc1ccc(C2CC(c3cccs3)n3ncnc3N2)cc1Cl` (stereo not drawn) the inhibition was 44.6% (active).
In the case of `CCOC(=O)c1ccccc1CN1C(=O)c2ccccc2S1(=O)=O`, the inhibition is reported as 43.5% (active).
With `CCn1nc(C)c(NC(=O)/C=C/c2ccc(OC)c(COc3ccc(Br)cc3)c2)c1C` the inhibition was 52.1% (active).
In the case of `O=C(/C=C/c1cccs1)c1cc(Cl)ccc1OC(=O)N1CCOCC1`, the inhibition is reported as 50.2% (active).
With `O=C(/C=C/c1ccccc1)c1ccccc1O` the inhibition was 48.7% (active).
In the case of `O=C(NCCc1ccc(F)cc1)c1ccc(S(=O)(=O)N2CCCCC2)cc1`, the inhibition is reported as 41.8% (active).
